Screens: PubChem BioAssay, National Center for Advancing Translational Sciences (NCATS)
Compounds with a hit are over-represented: about 2.4% of the library has one in this group of screens.
D2 PAM-1: positive allosteric modulators of human D2 dopamine receptor; AID 624464; potentiation, % (test concentration not listed); hit rate 0.23% among 360,000; P14416; DiscoveRx D2 beta-arrestin cells, luminescence, 90 min; 100% = 57 uM dopamine signal; in the data active = potentiation above about 50%; inconclusive = mostly about 30% to 49%
Target sequence (P14416 whole entry, looked up): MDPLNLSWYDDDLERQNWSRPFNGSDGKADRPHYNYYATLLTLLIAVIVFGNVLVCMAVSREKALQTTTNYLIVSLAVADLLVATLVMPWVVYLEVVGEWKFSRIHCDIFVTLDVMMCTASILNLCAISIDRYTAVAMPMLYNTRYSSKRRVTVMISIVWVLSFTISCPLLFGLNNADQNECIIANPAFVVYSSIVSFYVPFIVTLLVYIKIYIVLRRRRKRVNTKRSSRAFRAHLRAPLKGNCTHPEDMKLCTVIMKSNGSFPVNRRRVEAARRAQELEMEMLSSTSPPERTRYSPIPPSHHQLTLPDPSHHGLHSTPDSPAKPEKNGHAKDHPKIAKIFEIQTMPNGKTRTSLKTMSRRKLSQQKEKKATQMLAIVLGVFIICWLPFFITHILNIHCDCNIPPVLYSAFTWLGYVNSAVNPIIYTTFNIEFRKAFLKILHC
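PathHunter D2 cells, attached overnight at 37 deg C, received compound in DMSO plus dopamine at EC20 (50 nM final) for 90 min at 37 deg C. Beta-arrestin recruitment was read as luminescence after 1 h with detection reagent at ambient temperature.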
D2 ag-1: D2 dopamine receptor (human) agonism; P14416; HEK293 T-REx D2 cells, calcium flux agonist mode; activation, % at 2 µM; hit rate 0.53% among 340,000; AID 485358;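 active = activation over 3 SD above normal in the single-dose calcium agonist read, cut at about 30% in these data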; note: 0% is about no effect
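Agonism is scored from calcium flux in a force-coupled, inducible HEK293 cell line expressing D2, read kinetically for 180 s after compound addition against dopamine controls.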
D2 antag: antagonists of human D2 dopamine receptor; P14416; HEK293 TREx D2 cells, calcium flux, dopamine EC80; inhibition, % at 10 µM; hit rate 2% among 340,000; AID 485344; in the data active = inhibition above about 30%; inactive = below that, where a call was filed; note: 0% is about no effect
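Inhibition of EC80 dopamine-driven calcium flux, recorded kinetically, defines activity here; cells are a tetracycline-induced HEK293 T-REx line expressing force-coupled D2.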
D2 PAM-2: positive allosteric modulators of human D2 dopamine receptor; HEK293 T-REx D2, calcium flux, EC20 dopamine potentiation; potentiation, % at 10 µM; hit rate 0.34% among 340,000; AID 485347;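 active = potentiation over 3 SD above the plate norm, cut at about 30% in these data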; note: 0% is about no effect
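Tetracycline-induced HEK293 T-REx cells force-coupled to calcium signalling expressed D2; compounds were pin-added after a 10 s baseline, read kinetically 180 s, then an EC20 dopamine challenge followed with a further 180 s calcium read.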
D2 ag-2: agonists of human D2 dopamine receptor (beta-arrestin); P14416; DiscoveRx PathHunter D2 beta-arrestin, luminescence, 90 min; 100% = 57 uM dopamine signal; activation, % (no concentration beside the values); hit rate 0.084% among 360,000; in the data active = activation above about 40%; inconclusive = between about 15% and that limit
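Agonist mode: compounds alone added to overnight-plated D2 PathHunter cells for 90 min at 37 C, with 57 uM final dopamine (EC100) defining full response. Beta-arrestin recruitment detected by chemiluminescent reagent, read after 1 h at ambient temperature.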
* = called active by the depositor.

How did CSc1ccccc1OCc1cc(C(=O)NCc2csc(C(C)C)n2)no1 do in these assays?
D2 PAM-1: -9; D2 ag-1: -1; D2 antag: -27; D2 PAM-2: -1; D2 ag-2: -2

What do the screens show for `CCOC(=O)C1(CCc2ccccc2)CCN(Cc2ccc(OC)cc2)CC1`?
D2 PAM-1: -12; D2 ag-1: 1; D2 antag: 20; D2 PAM-2: -18; D2 ag-2: -5

What do the screens show for `CCC[C@@H]1C=C(C(=O)OCC)[C@H](c2ccccc2)N1S(=O)(=O)c1ccc(C)cc1`?
D2 PAM-1: -3; D2 ag-2: -2

Results for OC(COc1ccccc1)CN1CCN(c2ccccc2)CC1 (stereo not drawn) ?
D2 PAM-1: -43; D2 ag-2: 2

What do the screens show for `O=S(=O)(c1cccs1)N1CCN(CC(O)COC2CCCc3ccccc32)CC1` (stereo not drawn)?
D2 PAM-1: 5; D2 ag-1: 0; D2 antag: 8; D2 PAM-2: 3; D2 ag-2: 0

What do the screens show for `CCOc1ccccc1C(=O)NC1CC2CCCC(C1)N2C1CC1` (stereo not drawn)?
D2 PAM-1: -31; D2 ag-1: -1; D2 antag: 7; D2 PAM-2: -24; D2 ag-2: -6

Results for COc1cccc(-n2cc(C(=O)Nc3cc(C)c(Cl)cc3OC)c3ccccc3c2=O)c1 ?
D2 ag-1: 0; D2 PAM-2: 6

Results for CC1=C(C(=O)N2CCCCCC2)CC(CC(=O)NCc2ccco2)C(=O)N1Cc1ccccc1 (stereo not drawn) ?
D2 PAM-1: -3; D2 ag-2: -5

How did O=C(N/N=C/c1ccsc1)C1CC1 do in these assays?
D2 PAM-1: -3; D2 ag-1: 0; D2 antag: 0; D2 PAM-2: 40*; D2 ag-2: -2

Results for CC(C)CCNC(=O)c1ccc2c(c1)N(C)C(=O)c1ccccc1S2 ?
D2 PAM-1: -23; D2 ag-1: 2; D2 antag: 47*; D2 PAM-2: -21; D2 ag-2: -2

What do the screens show for `Cc1ccc(C(=O)N2CCN(Cc3ccc4c(c3)OCO4)CC2)c(Cl)c1`?
D2 PAM-1: -9; D2 ag-1: -1; D2 antag: 73*; D2 PAM-2: -30; D2 ag-2: 2

How did Cc1c(CN2CCCC(C(=O)Nc3cccc(-n4cccn4)c3)C2)cnn1C (stereo not drawn) do in these assays?
D2 PAM-1: -19; D2 ag-1: -3; D2 antag: 47*; D2 PAM-2: -17; D2 ag-2: -3

How did Cc1cc(/C(N)=N/OC(=O)c2cccc(Cl)c2)no1 do in these assays?
D2 PAM-1: 13; D2 ag-1: 0; D2 antag: 50*; D2 PAM-2: -1; D2 ag-2: 5

What do the screens show for `O=C(CSc1ccccc1)NCc1ccc2c(c1)CCN2C(=O)c1ccc(Cl)cc1`?
D2 ag-1: 0; D2 PAM-2: 10

Results for Cc1nn(S(=O)(=O)c2cccc([N+](=O)[O-])c2)c(C)c1Br ?
D2 PAM-1: 62*; D2 ag-1: -1; D2 antag: 2; D2 PAM-2: 1; D2 ag-2: 12

How did CCc1c(C)c2ccc(O)c(CN3CCN(c4ccc(OC)cc4)CC3)c2oc1=O do in these assays?
D2 ag-1: 0; D2 PAM-2: 4

Results for O=C(CSc1nc2ncccc2o1)Nc1ccc(Cl)cc1F ?
D2 ag-1: 1; D2 PAM-2: 5

Results for CC1(C(=O)NC(=S)NNC(=O)c2ccncc2)CCCCC1 ?
D2 PAM-1: -28; D2 ag-1: 10; D2 antag: 34*; D2 PAM-2: -3; D2 ag-2: -14

How did C[C@@H]1CN([C@H](C)CO)S(=O)(=O)c2ccc(C#Cc3ccccc3F)cc2O[C@@H]1CN(C)C(=O)Cc1ccccc1 do in these assays?
D2 PAM-1: -8; D2 ag-2: -10

How did Cc1[nH]c2ccccc2c1/C=N/NC(=O)c1cccc(F)c1 do in these assays?
D2 PAM-1: -6; D2 ag-1: -1; D2 antag: -12; D2 PAM-2: -7; D2 ag-2: -9

How did Cc1ccccc1NS(=O)(=O)c1ccc(C2CNC(=O)C2)cc1 (stereo not drawn) do in these assays?
D2 PAM-1: -4; D2 ag-1: 1; D2 antag: 66*; D2 ag-2: 0

What do the screens show for `CCOc1ccccc1C(=O)NC1CC2CCCC(C1)N2Cc1ccc(C)cc1` (stereo not drawn)?
D2 PAM-1: -19; D2 ag-1: -1; D2 antag: 84*; D2 PAM-2: -22; D2 ag-2: -2

What do the screens show for `Clc1ncccc1-c1nc2ccccc2s1`?
D2 PAM-1: -5; D2 ag-1: -1; D2 antag: 5; D2 PAM-2: 66*; D2 ag-2: 0

Results for Cc1cccc(/C(N)=N/OC(=O)c2ccco2)c1 ?
D2 PAM-1: 56*; D2 ag-1: 0; D2 antag: 1; D2 PAM-2: -4; D2 ag-2: 13

How did CCOCC(=O)Nc1ccc(OCc2ccccc2)cc1 do in these assays?
D2 PAM-1: -1; D2 ag-1: 0; D2 antag: 1; D2 PAM-2: 1; D2 ag-2: -7

How did Cc1ccc(S(=O)(=O)N2C[C@@H]3[C@H]4CC[C@H](C4)[C@@H]3[C@@H](C)[C@H]2c2ccco2)cc1 do in these assays?
D2 ag-2: -2

How did CCN(CC)CCCNC(=O)c1ccccc1NC(=O)C1=CSCCO1 do in these assays?
D2 PAM-1: -17; D2 ag-2: -3

Results for O=C(CN1C(=O)c2ccccc2C1=O)NCCc1c[nH]c2ccccc12 ?
D2 PAM-1: -4; D2 ag-1: 0; D2 antag: -1; D2 PAM-2: 6; D2 ag-2: -1

What do the screens show for `Cc1nn(Cc2ccc([N+](=O)[O-])cc2)c(=O)n1-c1cccc(Cl)c1`?
D2 PAM-1: -3; D2 ag-1: 0; D2 antag: 32*; D2 PAM-2: -2; D2 ag-2: 5

Results for CCN1/C(=C/c2ccc3cc(C)ccc3[n+]2CC)Sc2ccccc21 ?
D2 PAM-1: -9; D2 ag-1: 36*; D2 antag: 5; D2 PAM-2: 10; D2 ag-2: 0

What do the screens show for `CCOC(=O)CSc1nnc(COc2ccc3ccccc3c2)o1`?
D2 PAM-1: 0; D2 ag-1: 0; D2 antag: 34*; D2 PAM-2: 6; D2 ag-2: -1
